Laboratory results published in PubChem BioAssay AID651994 (Sanford-Burnham Center for Chemical Genomics, 2013).
About 790 (32%) of roughly 2,500 compounds were called active.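 How the source made its calls: active means mean cytotoxicity at 5 µM above about 25% (limit read from the data); inactive means the rest.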 A selection follows.

Experiment: cell viability loss, Sufu-null reporter line – ATP luminescence, single concentration, cytotoxicity control for Gli-SUFU antagonist project, confirmation (AID 651994);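 further: cells exposed to compound overnight for roughly 16 to 18 hours; plate controls were DMSO wells with cells for no effect and medium without cells for full effect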
Conditions: Sufu-KO-LIGHT cells cytotoxicity, at 5 µM, active compounds read high

SMILES | cytotoxicity
Cc1ccc(Nc2nc(N3CCOCC3)nc(N3CCOCC3)n2)cc1Cl | 40.8% (active)
CCc1ccc(C2C(C#N)=C(N)N(N3CCOCC3)C3=C2C(=O)CC(C)(C)C3)s1 (stereo not drawn) | 25.2% (active)
c1c2c(cc3sc(N4CCCCC4)nc13)OCCO2 | 51.8% (active)
CCN(CCO)C(=S)Nc1cc(C(=O)OC)ccc1C(=O)OC | 18.2% (inactive)
CCCCC(=O)NC(c1ccc(OC)c(OC)c1)c1ccc2cccnc2c1O (stereo not drawn) | 19.2% (inactive)
CC(C)(C)c1ccc(Oc2ccc(N)cc2)cc1 | 18.4% (inactive)
COc1ccc(Cc2nnc(N/N=C/c3ccccc3O)[nH]c2=O)cc1OC | 43.8% (active)
Cc1cc(NC(=O)c2cccc(N3C(=O)CCC3=O)c2)no1 | 8.93% (inactive)
O=C(C[C@H]1C/C=C\C[C@@H](NC(=O)OCC2c3ccccc3-c3ccccc32)C(=O)O[C@@H](c2ccccc2)CNC1=O)N[C@H](CO)Cc1ccccc1 | 18.6% (inactive)
Cc1nn(C)c(Cl)c1CN1CCC(n2nccc2NC(=O)C2CCCC2)CC1 | 16.4% (inactive)
CCOc1cccc(/C=N/NC(=S)NCCN2CCOCC2)c1O | 20.7% (inactive)
Cc1ccc(NC(=S)Nc2ccc(F)cc2)cc1 | 25.1% (active)
CN1C(CC(=O)Nc2ccc(Br)cc2)c2ccccc2CC1(C)C (stereo not drawn) | 15.7% (inactive)
O=C(Nc1nc2ccc([N+](=O)[O-])cc2s1)c1ccc(S(=O)(=O)N2CCCc3ccccc32)cc1 | 23.2% (inactive)
O=C(NCCOCc1ccc(Cl)cc1)c1ncn[nH]1 | 18.8% (inactive)
COc1ccc(Cn2c(-c3ccc(Cl)cc3)c[n+]3ccccc23)cc1 | 15.3% (inactive)
COc1ccc(/C=N/N=C2/C(=O)Nc3ccccc32)cc1O | -0.38% (inactive)
C=CCOC(=O)C1=C[C@@H](c2ccc3c(c2)OCO3)C[C@@H](OCCCCO)O1 | 2.89% (inactive)
CC(C)C(=O)Nc1nnc(SCC(=O)N2C(C)CCCC2C)s1 (stereo not drawn) | 1.96% (inactive)
CC1(C)CC2CC(C)(CN2c2ncnc3ccc(Br)cc23)C1 (stereo not drawn) | 38.5% (active)

SMILES | cytotoxicity
CCOC(=O)c1cnc(Nc2nc3ccccc3o2)nc1CSC(=S)N1CCCCC1 | 20.4% (inactive)
C/C(=N\Nc1ccc(Cl)nn1)c1ccccc1O | 23.9% (inactive)
CC(C)OCC(O)CN1CCN(C(c2ccccc2)c2ccccc2)CC1 (stereo not drawn) | 16.3% (inactive)
Nc1ccc(C(=O)N2CCN(S(=O)(=O)c3ccc(Cl)cc3)CC2)cc1[N+](=O)[O-] | 14.4% (inactive)
N#CC(C#N)=CN=c1ccn(Cc2ccc(Cl)cc2Cl)cc1 | 29.5% (active)
O=C(O)CCCn1cc(NC(=O)COc2cccc(Cl)c2)cn1 | 11.7% (inactive)
CC(C)(CNC(=O)c1ccc(Cl)c(S(=O)(=O)N2CCc3ccccc3C2)c1)N1CCOCC1 | 17.5% (inactive)
Cn1c(=O)c2c(nc(NCCc3ccccc3)n2Cc2ccccc2)n(C)c1=O | 34.7% (active)
CCCOc1ccccc1C1CC(=O)Nc2cc3c(cc21)OCO3 (stereo not drawn) | 48.1% (active)
CCC(Cc1ccccc1)NC(=O)C1CCCCC1 (stereo not drawn) | 9.02% (inactive)
Cc1cccc(NS(=O)(=O)c2ccc(-c3cnc(C4CC4)o3)cc2)c1 | 54.4% (active)
CC(=O)Nc1cccc(OCC(=O)/C=C2\N(C)c3ccccc3C2(C)C)c1 | 23.9% (inactive)
COC(=O)c1ccccc1NC(=O)C1(S(=O)(=O)c2ccc(Cl)cc2)CC1 | -1.28% (inactive)
COc1ccc2nc(SCC(=O)Nc3c(C)cc(C)cc3C)[nH]c2c1 | 11.7% (inactive)
Cc1ccc(S(=O)(=O)N(Cc2cc3ccccc3[nH]c2=O)CC2CCCO2)cc1 (stereo not drawn) | 5.2% (inactive)
C=CCn1c(SCC(=O)CC(=O)OCC)nc2cc(C(=O)N3CCC(C(N)=O)CC3)ccc2c1=O | 3.69% (inactive)
c1ccc(-n2nnnc2N2CCOCC2)cc1 | 10.1% (inactive)
CN(c1ccc2nc3ccccc3c(=O)n2n1)C1CCCCC1 | 84.2% (active)
CCN(CC)S(=O)(=O)c1ccc(Cl)c(C(=O)NC(C)C(c2cccs2)N2CCCC2)c1 (stereo not drawn) | 13.4% (inactive)
CC(=O)/C(=N\Nc1ccc(Cl)cc1Cl)Sc1cccc2cccnc12 | 25.7% (active)

SMILES | cytotoxicity
COc1cc(C(=O)OC2CCOC2=O)c([N+](=O)[O-])cc1OC (stereo not drawn) | 3.16% (inactive)
Cc1ccc(O)c(NC(=O)COc2cc(C)ccc2C)c1 | -3.46% (inactive)
Cc1cc(C)c(SCCc2ccncc2)c(C)c1 | 29.5% (active)
CN(C)CCSc1nc(N)c2c3c(sc2n1)COC(C)(C)C3 | 9.54% (inactive)
CC[n+]1c(C)n(-c2ccccc2)c2ccc(NC(C)=O)cc21 | 29% (active)
CCOC(=O)c1ccc(NC(=O)Cn2cnc3cc(C)c(C)cc32)cc1 | 24.9% (inactive)
C=CCOc1nc2c(c(=O)n(C)c(=O)n2C)n1Cc1ccc(Cl)cc1Cl | 26.7% (active)
COC(=O)c1ccc(CSc2nnc(N)s2)o1 | 21.4% (inactive)
O=c1c2ccccc2nc2n1C(CSCc1cccc(C(F)(F)F)c1)CS2 (stereo not drawn) | 34.2% (active)
O=C(CN1C(=O)c2ccccc2S1(=O)=O)N1CCc2ccccc21 | 36.9% (active)
Cc1cc([N+](=O)[O-])c(-c2ccc(/C=N/n3cnnc3)o2)cc1Cl | 3.83% (inactive)
O=C(Nc1ccnn1C1CCN(C/C=C/c2ccc(F)cc2)CC1)C1CCCC1 | 2.29% (inactive)
CCN(CC(=O)Nc1cc(Cl)ccc1C)C(=O)CSCc1ccc(C)cc1 | 6.16% (inactive)
CCN1/C(=C/C(=S)Nc2ccccc2)Sc2ccccc21 | -1.08% (inactive)
CCCC1=Nc2cc(C(=O)NCc3ccco3)ccc2Sc2ccccc21 | 53.8% (active)
Cc1cccc2nc(CSc3nc4[nH]ncc4c(=O)n3-c3cccc(Cl)c3)cc(=O)n12 | 20.1% (inactive)
C/C(=N\NC(=O)Cc1ccc(Cl)cc1)c1ccccn1 | 38.9% (active)
CCOc1ccc(-n2c(O)c(/C=N/c3ccnn3Cc3ccncc3)c3ccccc3c2=O)cc1 | 23.8% (inactive)
